Measured values from PubChem BioAssay AID1159580 (chemical genetic matrix, 2015).
Values joined by “and” are separate entries in the source; they are usually repeats but may differ in a detail not shown here. Identical values can stand only once. Hit rate of the full screen: of about 5,500 compounds, about 2,000 (36%) were called active. About 18% were inconclusive and are not listed. No stated cut-off is given here; in the data, active means normalized growth mostly below about 0.91 (no sharp cut-off); inconclusive means no clear call, values can overlap the other calls; inactive means mostly above about 0.92. The list shows a part of the results.

Assay: chemical genetic growth profiling, strain panel (AID 1159580);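 further: tested at 20 µM; growth read once vehicle control cultures reached saturation at 30 °C; 1 = growth at the plate median or of vehicle wells; lower values mean less growth of the strain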
Conditions: growth OD

Measured: normalized growth

CC1=C(/C=C/C(C)=C/C=C/C(C)=C/C(=O)O)C(C)(C)CCC1
active: S. cerevisiae deletion strains, locus YLR262C, strain YPT6 (second series), hits give low values 0.827 | S. cerevisiae deletion strains, locus YOR083W, strain WHI5, hits give low values 0.883
inactive: S. cerevisiae deletion strains, locus YJR075W, strain HOC1, hits give low values 1.01 | S. cerevisiae deletion strains, locus YKL009W, strain mrt4, hits give low values 0.992 | S. cerevisiae deletion strains, locus YKL068W, hits give low values 1.02 | S. cerevisiae deletion strains, locus YKL085W, strain MDH1 (second series), hits give low values 1.02 | S. cerevisiae deletion strains, locus YKL085W, strain MDH1, hits give low values 1.02 | S. cerevisiae deletion strains, locus YKL160W, strain elf1, hits give low values 0.93 | S. cerevisiae deletion strains, locus YKL190W, strain CNB1, hits give low values 1.01 | S. cerevisiae deletion strains, locus YKR001C, strain vps1, hits give low values 1.02 | S. cerevisiae deletion strains, locus YKR026C, strain gcn3, hits give low values 1.01 | S. cerevisiae deletion strains, locus YKR091W, strain srl3, hits give low values 1.01 | S. cerevisiae deletion strains, locus YLL001W, strain dnm1, hits give low values 0.963 | S. cerevisiae deletion strains, locus YLL026W, hits give low values 0.996 | S. cerevisiae deletion strains, locus YLL041C, strain sdh2, hits give low values 1.02 | S. cerevisiae deletion strains, locus YLR027C, strain aat2, hits give low values 0.966 | S. cerevisiae deletion strains, locus YLR039C, strain RIC1, hits give low values 0.945 | S. cerevisiae deletion strains, locus YLR058C, strain SHM2, hits give low values 1.01 | S. cerevisiae deletion strains, locus YLR102C, strain apc9, hits give low values 1.04 | S. cerevisiae deletion strains, locus YLR113W, strain HOG1, hits give low values 0.978 | S. cerevisiae deletion strains, locus YLR221C, strain rsa3, hits give low values 0.982 | S. cerevisiae deletion strains, locus YLR258W, strain gsy2, hits give low values 0.972 | S. cerevisiae deletion strains, locus YLR262C, strain YPT6, hits give low values 0.93 | S. cerevisiae deletion strains, locus YLR268W, strain sec22, hits give low values 1 | S. cerevisiae deletion strains, locus YLR320W, strain mms22, hits give low values 0.935 | S. cerevisiae deletion strains, locus YLR330W, strain CHS5, hits give low values 1.01 | S. cerevisiae deletion strains, locus YLR342W, strain FKS1 (second series), hits give low values 1.02 | S. cerevisiae deletion strains, locus YLR342W, strain FKS1, hits give low values 0.922 | S. cerevisiae deletion strains, locus YLR357W, strain rsc2, hits give low values 0.94 | S. cerevisiae deletion strains, locus YLR370C, strain arc18, hits give low values 0.989 | S. cerevisiae deletion strains, locus YLR371W, strain rom2, hits give low values 1.03 | S. cerevisiae deletion strains, locus YLR384C, strain iki3, hits give low values 0.995 | S. cerevisiae deletion strains, locus YLR418C, strain cdc73, hits give low values 1.05 | S. cerevisiae deletion strains, locus YML016C, strain PPZ1, hits give low values 1.01 | S. cerevisiae deletion strains, locus YML032C, strain rad52, hits give low values 1.03 | S. cerevisiae deletion strains, locus YML120C, strain ndi1, hits give low values 1.01 | S. cerevisiae deletion strains, locus YML124C, strain tub3, hits give low values 1.03 | S. cerevisiae deletion strains, locus YMR058W, strain fet3, hits give low values 0.948 | S. cerevisiae deletion strains, locus YMR078C, strain ctf18, hits give low values 1.04 | S. cerevisiae deletion strains, locus YMR125W, strain sto1, hits give low values 1 | S. cerevisiae deletion strains, locus YMR129W, hits give low values 1 | S. cerevisiae deletion strains, locus YMR205C, strain PFK2, hits give low values 0.965 | S. cerevisiae deletion strains, locus YMR223W, strain ubp8, hits give low values 1.02 | S. cerevisiae deletion strains, locus YMR231W, strain pep5, hits give low values 1.01 | S. cerevisiae deletion strains, locus YMR263W, strain SAP30, hits give low values 1 and 0.999 | S. cerevisiae deletion strains, locus YMR307W, strain GAS1, hits give low values 1.02 | S. cerevisiae deletion strains, locus YNL067W, strain RPL9B, hits give low values 1 | S. cerevisiae deletion strains, locus YNL071W, strain lat1, hits give low values 0.957 | S. cerevisiae deletion strains, locus YNL128W, strain TEP1, hits give low values 1.02 | S. cerevisiae deletion strains, locus YNL153C, strain GIM3, hits give low values 1.01 | S. cerevisiae deletion strains, locus YNL175C, strain NOP13, hits give low values 1.05 | S. cerevisiae deletion strains, locus YNL183C, strain NPR1, hits give low values 0.905 | S. cerevisiae deletion strains, locus YNL197C, strain WHI3, hits give low values 1.04 | S. cerevisiae deletion strains, locus YNL209W, strain ssb2, hits give low values 0.973 | S. cerevisiae deletion strains, locus YNL224C, strain SQS1, hits give low values 1.03 | S. cerevisiae deletion strains, locus YNL233W, strain BNI4, hits give low values 1.01 | S. cerevisiae deletion strains, locus YNL248C, strain rpa49, hits give low values 0.955 | S. cerevisiae deletion strains, locus YNL250W, strain rad50, hits give low values 1.03 | S. cerevisiae deletion strains, locus YNL271C, strain bni1, hits give low values 1.03 | S. cerevisiae deletion strains, locus YNL298W, strain CLA4, hits give low values 1.03 | S. cerevisiae deletion strains, locus YNL307C, strain MCK1, hits give low values 1.01 | S. cerevisiae deletion strains, locus YNL322C, strain KRE1 (second series), hits give low values 0.989 | S. cerevisiae deletion strains, locus YNL322C, strain KRE1, hits give low values 1.01 and 1 | S. cerevisiae deletion strains, locus YNR049C, strain mso1, hits give low values 1.01 | S. cerevisiae deletion strains, locus YNR052C, strain pop2, hits give low values 1.04 | S. cerevisiae deletion strains, locus YOL006C, strain TOP1, hits give low values 1.04 | S. cerevisiae deletion strains, locus YOL012C, strain htz1 1.82 | S. cerevisiae deletion strains, locus YOL147C, strain pex11, hits give low values 1.03 | S. cerevisiae deletion strains, locus YOR001W, strain rrp6, hits give low values 0.978 | S. cerevisiae deletion strains, locus YOR061W, strain CKA2, hits give low values 1.01 | S. cerevisiae deletion strains, locus YOR069W, strain VPS5, hits give low values 1.01 | S. cerevisiae deletion strains, locus YOR070C, strain gyp1, hits give low values 0.975 | S. cerevisiae deletion strains, locus YOR080W, strain dia2, hits give low values 0.999 | S. cerevisiae deletion strains, locus YOR083W, strain WHI5 (second series), hits give low values 1.02 | S. cerevisiae deletion strains, locus YOR106W, strain vam3, hits give low values 0.935 | S. cerevisiae deletion strains, locus YOR136W, strain idh2, hits give low values 1.04 | S. cerevisiae deletion strains, locus YOR144C, strain elg1, hits give low values 1.04 | S. cerevisiae deletion strains, locus YOR184W, strain ser1, hits give low values 1.03 | S. cerevisiae deletion strains, locus YOR231W, strain MKK1, hits give low values 0.992 | S. cerevisiae deletion strains, locus YOR265W, strain rbl2, hits give low values 1.01 | S. cerevisiae deletion strains, locus YOR270C, strain vph1, hits give low values 0.926 | S. cerevisiae deletion strains, locus YOR290C, strain snf2, hits give low values 0.952 | S. cerevisiae deletion strains, locus YOR316C, strain cot1, hits give low values 1.02 | S. cerevisiae deletion strains, locus YPL051W, strain arl3, hits give low values 0.932 | S. cerevisiae deletion strains, locus YPL055C, strain LGE1, hits give low values 1.01 and 0.999 | S. cerevisiae deletion strains, locus YPL078C, strain atp4, hits give low values 0.943 | S. cerevisiae deletion strains, locus YPL106C, strain sse1, hits give low values 0.987 | S. cerevisiae deletion strains, locus YPL240C, strain hsp82, hits give low values 0.992 | S. cerevisiae deletion strains, locus YPL241C, strain CIN2, hits give low values 1.01 | S. cerevisiae deletion strains, locus YPL256C, strain CLN2, hits give low values 1.04 | S. cerevisiae deletion strains, locus YPR119W, strain clb2, hits give low values 1.03 | S. cerevisiae deletion strains, locus YPR141C, strain kar3, hits give low values 1.05 | S. cerevisiae deletion strains, locus YPR163C, strain tif3, hits give low values 1.04 | S. cerevisiae deletion strains, locus YPR167C, strain met16, hits give low values 1.03 | S. cerevisiae deletion strains, strain wtn01, hits give low values 1.04 | S. cerevisiae strains, strain wild type, hits give low values 1
